Hits are enriched below; roughly 3.7% of the tested compounds scored in any of these assays.
tim23-1 inh: growth inhibitors of tim23-1 mutant yeast; S. cerevisiae tim23-1 growth, BacTiter-Glo luminescence, 24 h; inhibition, % at 20 µM; 330,000 compounds, 1.3% hits; AID 463212;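 active means growth inhibition of the mutant yeast at or above 50%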;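 further: temperature-sensitive mutant grown at 25 °C; plate controls were DMSO-treated mutant yeast for no effect and medium wells lacking yeast for full effect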
NALP3 yeast inh: inhibitors of NALP3 inflammasome in yeast; Yeast reconstituted NLRP3/ASC/caspase-1, beta-gal luminescence, 24 h; inhibition, % at 10 µM; 330,000 compounds, 0.39% hits; AID 2825;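 active means inhibition of 50% or more; inactive means inhibition below 50%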;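 further: plate controls were induced DMSO wells for no effect and uninduced yeast grown without galactose for full effect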
PfHsp90 yeast 2: inhibits growth of yeast expressing Plasmodium falciparum Hsp90. S. cerevisiae expressing PfHsp90, BacTiter-Glo ATP, 48 h; yeast lacking PDR1 and PDR3 efflux regulators. inhibition, % at 9.4 µM. 310,000 compounds, 0.32% hits. AID 504621;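 active means every replicate shows inhibition above about 80%, whatever the replicate mean, limit read from the data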;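 further: 0% = DMSO neutral controls and 100% = 20 µM radicicol positive controls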
tim10-1 inh: growth inhibitors of tim10-1 mutant yeast; S. cerevisiae tim10-1 ts strain growth, BacTiter-Glo, 24 h; inhibition, % at 20 µM; 330,000 compounds, 2.2% hits;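 active means inhibition of at least 40%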;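 further: mutant grown at 25 °C; 0% = DMSO wells with yeast and 100% = wells holding no yeast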
TIM10 inh: growth inhibitors of TIM10 yeast strain. S. cerevisiae TIM10 strain growth, BacTiter-Glo luminescence, 24 h. inhibition, % at 10 µM. 330,000 compounds, 1.4% hits. AID 463195;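 active means inhibition of 40% or more at the single tested concentration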;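 further: wild-type TIM10 isogenic control strain grown at permissive 25 °C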
NALP3 yeast conf: NALP3 inhibition confirmation in yeast. 1,300 compounds, 81% hits. inhibition, % at 10 µM. shares compounds with NALP3 yeast inh. yeast expressing human NALP3, luminescence; in the data active means inhibition above about 48%
Casp1 ASC ctr: active in yeast caspase-1-ASC counter-screen for NALP3 inhibitors. shares compounds with NALP3 yeast inh. yeast expressing Caspase-1-ASC, luminescence counter screen. inhibition, % at 10 µM. 1,000 compounds, 66% hits. AID 488784
NALP3 retest: retest-confirmed inhibitor of NALP3 in yeast. yeast expressing human NALP3, luminescence read-out. 1,000 compounds, 53% hits. inhibition, % at 10 µM. shares compounds with NALP3 yeast inh
tim10-1 confirm: tim10-1 yeast growth inhibition, confirmed; shares compounds with tim10-1 inh; S. cerevisiae tim10-1 ts strain growth, BacTiter-Glo, 24 h; inhibition, % at 20 µM; 7,400 compounds, 56% hits; AID 463213;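 active means inhibition of yeast growth at or above a set limit in either of two repeat tests at 20 µM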;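 further: tim10-1 mutant grown at permissive 25 °C to find synthetic lethal compounds; 0% = DMSO yeast wells and 100% = medium wells without yeast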
tim10 confirm: confirmation of TIM10 yeast growth inhibitors | S. cerevisiae tim10 strain growth, BacTiter-Glo luminescence, 24 h | inhibition, % at 10 µM | shares compounds with TIM10 inh | 4,600 compounds, 63% hits | AID 463215;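 active means inhibition of yeast growth at or above a set limit in either of two replicates at 10 µM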;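 further: this counterscreen used the strain with wild-type TIM10; 0% = yeast with DMSO and 100% = medium wells lacking yeast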
tim23-1 conf: tim23-1 yeast growth inhibition, confirmed | shares compounds with tim23-1 inh | S. cerevisiae tim23-1 growth, BacTiter-Glo luminescence, 24 h | inhibition, % at 20 µM | 4,400 compounds, 83% hits | AID 463218;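 active means inhibition above about 39% in either of two replicate wells at 20 µM, limit read from the data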;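 further: temperature-sensitive tim23-1 mutant grown at 25 °C; 0% = DMSO wells with yeast and 100% = medium wells without yeast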
Numbers without * were called inactive; / = no result given. Unless noted, no stated cut-off is given here; in the data, active means inhibition above about 50%; inactive means the rest.

SMILES | tim23-1 inh | NALP3 yeast inh | PfHsp90 yeast 2 | tim10-1 inh | TIM10 inh | tim10-1 confirm | others
O=[N+]([O-])c1ccc(O)c2ncccc12 | 62* | 83* | 109* | 20 | -1 | / | NALP3 yeast conf=92*;Casp1 ASC ctr=99*;NALP3 retest=98*;tim23-1 conf=35
CCN(CC(=O)Nc1cc(Cl)ccc1C)C(=O)c1ccc(N2CCCC2=O)cc1 | -13 | 8 | -5 | -8 | 10 | /
CN(c1ccccc1)S(=O)(=O)c1ccc(NC(=O)c2ccccc2)cc1 | 43 | 35 | -8 | 4 | -2 | /
Cc1cccc(C(=O)O/N=C(\N)Cc2cccc3ccccc23)c1 | 81* | 53* | 34 | 43* | 77* | 30* | NALP3 yeast conf=65*;Casp1 ASC ctr=48;NALP3 retest=64*;tim10 confirm=84*;tim23-1 conf=64*
O=C1Nc2ccc(Br)cc2/C1=C/C1CC=CCC1 (stereo not given) | 59* | -23 | 103* | 59* | 59* | 50* | tim10 confirm=71*;tim23-1 conf=-22
O=C(Nc1ccc(Nc2ccccc2)cc1)c1ccc(Br)o1 | 52* | 66* | 4 | 41* | 39 | 33* | NALP3 yeast conf=76*;Casp1 ASC ctr=76*;NALP3 retest=74*;tim23-1 conf=80*
O=C1c2ccccc2C(=O)C12OC2c1ccc(Cl)cc1 (stereo not given) | 45 | -131 | / | 39 | 31 | / | NALP3 yeast conf=-85
Cc1ccc(C)c(Sc2ccc(NC(=O)CCl)cc2)c1 | 74* | 81* | / | 57* | 51* | 55* | NALP3 yeast conf=81*;Casp1 ASC ctr=88*;NALP3 retest=74*;tim10 confirm=36*;tim23-1 conf=49*
O=C(c1ccco1)N1CCN(Cc2cn[nH]c2-c2cccc3ccccc23)CC1 | 1 | 4 | -6 | 0 | 0 | /
C[C@@]12CCC=C[C@H]1[C@H](c1ccccc1Br)N(Cc1ccccc1)C2=O | 63* | / | -28 | 43* | 40* | 51* | tim10 confirm=48*;tim23-1 conf=55*
O=C(CCn1nnc2ccccc21)NNC(=O)C1CCCCC1 | 1 | 11 | -2 | -5 | -12 | /
Cc1ccc(C(=O)Nc2scc(-c3ccccc3)c2C(=O)O)cc1 | 86* | 79* | 35 | 85* | 82* | 83* | NALP3 yeast conf=78*;Casp1 ASC ctr=86*;NALP3 retest=82*;tim10 confirm=91*;tim23-1 conf=87*
N/C(=N\OC(=O)c1ccoc1)c1ccc(Br)cc1 | 81* | 5 | 20 | 59* | 71* | 54* | tim10 confirm=64*;tim23-1 conf=84*
COc1c(O)c(=O)n2c3ccccc3c3ccnc1c32 | 62* | 77* | 26 | 36 | 35 | / | NALP3 yeast conf=85*;Casp1 ASC ctr=80*;NALP3 retest=82*;tim23-1 conf=78*
CCOC(=O)C1=C(O)c2ccccc2C(=O)/C1=C\c1ccc(CC)cc1 | / | / | -3 | / | / | /
CC(C)Cn1c2ccccc2c2cc(C(=O)O)ccc21 | 21 | -123 | / | 31 | 18 | / | NALP3 yeast conf=9
Cc1ccc(-n2nnnc2SCC(=O)N2CCc3ccccc3C2)cc1 | 54* | 70* | 14 | 46* | 41* | 41* | NALP3 yeast conf=76*;Casp1 ASC ctr=77*;NALP3 retest=74*;tim10 confirm=34*;tim23-1 conf=41*
O=C(Nc1nc2cc3c(cc2s1)OCCO3)c1cccs1 | 37 | 33 | 56 | 10 | 24 | /
O=C(NCc1cccnc1)/C(=C\c1ccc(-c2cccc(Cl)c2)o1)S(=O)(=O)c1ccccc1 | / | / | 7 | / | / | /
Cc1c(Br)c([N+](=O)[O-])nn1CC(=O)N1CCc2ccccc21 | -5 | 16 | 20 | 1 | -6 | /
CCc1nc(Nc2ccc(OC)cc2OC)c2oc3ccccc3c2n1 | 13 | -8 | -12 | 16 | 5 | /
CC1=NN(c2ccccc2)C(=O)/C1=C\c1cn(CCC#N)nc1-c1ccc(Cl)cc1 | 54* | 13 | 7 | 43* | 54* | 31 | tim10 confirm=38*;tim23-1 conf=51*
Cc1ccc2sc(N3CCN(C(=O)c4ccc([N+](=O)[O-])o4)CC3)nc2c1C | 30 | 32 | / | 19 | -28 | /
Cc1cccc(C)c1NC(=O)c1cccc2c1C(=O)N(C1CCCCC1)C2 | 55* | 16 | 0 | 56* | 18 | 11 | tim23-1 conf=38
O=C(OCc1nnc(-c2ccccc2)o1)c1ccc(Br)o1 | 16 | 22 | -10 | 16 | -6 | /
SMILES | tim23-1 inh | NALP3 yeast inh | PfHsp90 yeast 2 | tim10-1 inh | TIM10 inh | tim10-1 confirm | others
O=C(Nc1nc2c(F)c(F)c(F)cc2s1)c1ccco1 | 16 | 18 | 10 | 10 | 22 | /
COc1ccc(NC(=O)c2ccco2)cc1NC(=O)c1ccc(Br)o1 | 55* | 36 | 11 | 44* | 76* | 23 | tim10 confirm=61*;tim23-1 conf=74*
COc1ccc(-c2csc(NC(=O)c3ccccc3F)c2C(=O)O)cc1 | 85* | 81* | 28 | 81* | 75* | 75* | NALP3 yeast conf=94*;Casp1 ASC ctr=91*;NALP3 retest=81*;tim10 confirm=72*;tim23-1 conf=86*
c1nc(Nc2ccc(N3CCOCC3)cc2)c2ccsc2n1 | 7 | 12 | 7 | 8 | -15 | /
Cc1ccc(NC(=O)CSc2nnc(Cc3ccccc3)c(=O)[nH]2)c(C)c1 | 11 | 7 | 14 | 5 | 2 | /
COc1c(C)cc(Br)cc1C(=O)Nc1ccc(S(N)(=O)=O)cc1 | 21 | -4 | 1 | 1 | 9 | /
CCCCCCCCCn1c2c(c(=N)c3c1CCC3)CCCC2 | 80* | 68* | 0 | 52* | 51* | 56* | NALP3 yeast conf=85*;Casp1 ASC ctr=54*;NALP3 retest=70*;tim10 confirm=46*;tim23-1 conf=83*
Cc1cccc(Cn2c(SCCN3CCCCC3)nc3c2c(=O)[nH]c(=O)n3C)c1 | -7 | 8 | 12 | -4 | -1 | /
Cc1ccc(S(=O)(=O)CNC(=S)c2ccc3ccccc3c2)cc1 | 53* | 14 | -14 | 43* | 34 | 20 | tim23-1 conf=50*
Cc1cc(N=Nc2ccc(Cl)cc2)cc(CN2CCOCC2)c1O | 28 | 22 | -14 | 29 | 30 | /
O=C(N/N=C/C(Br)=C\c1ccccc1)c1ccco1 | 66* | 64* | 13 | -88 | -15 | / | NALP3 yeast conf=77*;Casp1 ASC ctr=74*;NALP3 retest=54*;tim23-1 conf=45*
O=C1CC(c2ccc(Cl)cc2)CC(O)=C1C=NCCN1CCNCC1 (stereo not given) | 6 | 21 | / | 20 | -7 | /
O=C(CSc1nc2ccccc2o1)c1cc2ccccc2oc1=O | 38 | 8 | -29 | 4 | 0 | /
CCCC(=O)Nc1ccc(NC(=S)NC(=O)c2cccs2)cc1 | -27 | 6 | 22 | -22 | 10 | /
COc1ccc(Cl)cc1NC(=O)C1CC(c2c(F)cccc2Cl)=NO1 (stereo not given) | 65* | 20 | 5 | 80* | 65* | 76* | tim10 confirm=72*;tim23-1 conf=85*
Cc1ccc(NC(=O)c2nc(S(=O)(=O)Cc3ccccc3C)ncc2Cl)cc1C | 68* | 14 | -14 | 42* | -33 | -54 | tim23-1 conf=60*
COc1cccc(/C=C/C(=O)c2ccc3c(c2)OCCO3)c1OC | 38 | 48 | -6 | 35 | 7 | /
Cc1cc(OCC(=O)O/N=C(\N)c2ccccc2)ccc1Cl | / | / | -2 | / | / | /
O=C1NN(c2ccccc2)C(=O)/C1=C\c1ccc(-c2cc([N+](=O)[O-])ccc2O)o1 | 20 | 36 | 0 | 34 | 8 | /
CCCS/C(N)=N/N=C/c1ccccc1O | 16 | 25 | 13 | 19 | 15 | /

High-throughput results as filed in PubChem BioAssay.
